Bioassay records: PubChem BioAssay, several laboratories
Shown are actives, neighbours in structure and some others; about 32% of the full set was active somewhere.
PostGolgi yeast: growth inhibition of a yeast mutant, post-Golgi transport screen. post-Golgi transport phenotypic cell assay. inhibition, % at 10 µM. actives 0.9% (n = 98,000). AID 739;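 also: yeast cells grown in 1536-well plates; yeast grown about 18 h at 30C before absorbance read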
PostGolgi ctrl: inhibits growth of the yeast control strain; efflux-deficient yeast background strain, growth absorbance A615, 16 h; inhibition, % at 10 µM; actives 5% (n = 98,000)
CYP2C19 inhib: blocks human cytochrome P450 2C19; inhibition, % at 5 µM; CYP2C19 Supersomes, luciferin-H EGE luminescence, 30 min; actives 21% (n = 96,000); AID 778; P33261;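 active = CYP2C19 inhibition above a set limit at 5 µM in the primary screen, cut at about 50% in these data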;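 also: plate controls were negative control wells for no effect and 2.5 mM tranylcypromine positive control for full effect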
Target sequence (P33261 whole entry, looked up): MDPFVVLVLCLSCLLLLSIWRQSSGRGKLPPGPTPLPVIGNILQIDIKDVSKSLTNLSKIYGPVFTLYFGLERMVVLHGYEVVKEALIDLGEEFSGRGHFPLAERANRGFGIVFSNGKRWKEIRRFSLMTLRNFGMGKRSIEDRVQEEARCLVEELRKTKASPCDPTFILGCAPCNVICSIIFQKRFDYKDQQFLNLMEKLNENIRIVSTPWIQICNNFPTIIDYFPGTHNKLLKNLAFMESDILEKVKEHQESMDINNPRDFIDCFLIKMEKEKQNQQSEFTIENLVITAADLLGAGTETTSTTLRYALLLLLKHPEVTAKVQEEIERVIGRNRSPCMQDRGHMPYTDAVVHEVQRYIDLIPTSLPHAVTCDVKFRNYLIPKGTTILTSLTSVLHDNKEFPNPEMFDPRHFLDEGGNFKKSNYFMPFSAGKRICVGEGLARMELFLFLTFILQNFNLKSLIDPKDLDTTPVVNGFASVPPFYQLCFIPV
CYP2C9 act: activators of human CYP2C9; P11712; recombinant CYP2C9, luciferin-H conversion, luminescence; active compounds read high; factor 1 = untreated enzyme, 0 = blocked; activation factor at 5 µM; actives 1.4% (n = 96,000); AID 1024;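 active = activation factor of 2 or more for CYP2C9 at a 5 µM dose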;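 also: 0 = sulfaphenazole-blocked wells and 1 = vehicle-only wells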
CYP2C9 inhib: blocks human cytochrome P450 2C9 | CYP2C9 Supersomes, luciferin-H conversion, luminescence | inhibition, % at 5 µM | actives 20% (n = 96,000) | AID 777;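 active = blocking of liver enzyme CYP2C9 beyond about 50% at 5 µM, limit read from the data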
CYP2C19 act: activators of human cytochrome P450 2C19 | recombinant CYP2C19, luciferin-H EGE luminescence; active compounds read high; 0 = fully inhibited enzyme, 1 = untreated enzyme | activation factor at 5 µM | 96,000 tested, under 10 active | AID 1025 | P33261;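 active = activation factor of at least 2 at 5 µM in the primary screen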;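 also: 0 = wells with 2.5 mM tranylcypromine and 1 = vehicle-only wells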
Numbers without * were called inactive; . = no result given. Rule as the data show it, unless noted: active = inhibition above about 30%; inactive = the rest.

SMILES | PostGolgi yeast | PostGolgi ctrl | CYP2C19 inhib | CYP2C9 act | CYP2C9 inhib | CYP2C19 act
c1ccc(OCc2nnc3sc(-c4cccs4)nn23)cc1 | -4 | 12 | 53* | 0.4 | 58* | 0.5
COC(=O)N1CC(=O)N(OC)C1c1ccc(Cl)cc1Cl (stereo not given) | 1 | 1 | 87* | 1.1 | -7 | 0.1
CCCC(=O)c1cc(F)c(N2CCOCC2)cc1C | 1 | 13 | 53* | 0.6 | 43 | 0.5
COC(=O)c1ccc(OCCn2cnc3ccccc3c2=O)cc1 | -7 | -3 | 29 | 0.7 | 25 | 0.7
CCN1CCc2c(C#N)c(N3CCOCC3)nc(NCc3ccccc3)c2C1 | 5 | 36* | 46 | 0.3 | 70* | 0.5
CCCCCCSC1=C(C#N)C(c2ccc(O)cc2)CC(=O)N1 (stereo not given) | 3 | 21 | 63* | 0.3 | 74* | 0.4
CCOC(=O)c1ccc(Oc2nc(SC)nc(N(C)C)n2)cc1 | 0 | 17 | 10 | 1.2 | -24 | 0.9
CC(C)NS(=O)(=O)c1ccc(OCC(=O)NCCC2=CCCCC2)cc1 | -5 | -1 | 56* | 0.8 | 21 | 0.4
O=C(O)c1ccc(S(=O)(=O)c2ccc3c(c2)C(=O)N(Cc2ccco2)C3=O)cc1 | 0 | 0 | -24 | 1 | 4 | 1.2
C=CCN(C(=O)Cn1nnc2ccccc21)C(C(=O)NCCOC)c1ccc(OC)cc1OC (stereo not given) | -7 | 16 | -11 | 1.1 | -11 | 1.1
Cc1ccc2nc(-c3cccnc3SCC(=O)N3c4ccccc4CC3C)[nH]c2c1 (stereo not given) | -2 | 13 | 8 | 0.8 | 16 | 0.9
Cc1nc2c(C(=O)NCc3ccc4c(c3)OCO4)cnn2c(C)c1Cc1ccc(F)cc1Cl | -2 | 42* | 59* | 0.1 | 86* | 0.4
c1ccc(-c2nc(NCC3CCCO3)c3oc4ccccc4c3n2)cc1 (stereo not given) | 2 | 53* | 15 | 0.9 | 14 | 0.8
N#CC1(C#N)C2=C(CCCC2)NC(c2ccccc2)C1(C#N)C#N (stereo not given) | -4 | 25 | 15 | 0.6 | 40 | 0.9
CCC(C)(C)NC(=O)Cc1ccccc1OC | -6 | 5 | 22 | 1.6 | -62 | 0.8
CCN1CCN(c2ccc(NC(=O)c3cccc4ncccc34)cc2)CC1 | -3 | 5 | 7 | 1 | 3 | 0.9
CC1CCCN(C(c2cccs2)c2nnnn2Cc2ccccc2)C1 (stereo not given) | -2 | 19 | 86* | 0.7 | 27 | 0.1
COc1ccc(-c2n[nH]c(C)c2-c2cc(OC)ccc2O)cc1 | -2 | 19 | 100* | 0.1 | 91* | 0
Cc1c(NC(=O)CSc2ccccc2C(=O)Nc2cccnc2)c(=O)n(-c2ccccc2)n1C | 9 | -3 | -6 | 0.9 | 9 | 1.1
Cc1ccc(CNC(=O)CSc2ncccn2)cc1 | 4 | -1 | 77* | 0.9 | 14 | 0.2
CC(C)CC(OC(=O)c1cccs1)C(=O)NCc1cccs1 (stereo not given) | -6 | -4 | 95* | 0.1 | 92* | 0
O=C(Cc1cccs1)Nc1ccc(-c2nc3ccccc3[nH]2)cc1 | -8 | -11 | 3 | 1 | -1 | 1
C=C(C)C1CC=C(CN2CC(C)OC(C)C2)CC1 (stereo not given) | 95* | 17 | 47 | 1 | -3 | 0.5
Cc1ccc(-c2[nH]nc(N)c2N=Nc2cccc(Cl)c2C)cc1 | 15 | 45* | 1 | 1.1 | -8 | 1
CC1=NN(c2ccccc2)C(=O)/C1=C\c1c(C)[nH]n(-c2ccccc2)c1=O | -1 | 1 | -5 | 0.5 | 51* | 1
SMILES | PostGolgi yeast | PostGolgi ctrl | CYP2C19 inhib | CYP2C9 act | CYP2C9 inhib | CYP2C19 act
O=C(O)CCCC(=O)Nc1ccc(Br)cc1C(=O)O | -3 | 1 | . | . | . | .
Cc1ccc(S(=O)(=O)N2CC(=NO)C2)cc1 | 12 | 3 | 25 | 1.3 | -28 | 0.8
COc1ccccc1N1CCN(C(=O)CSc2ccccc2)CC1 | 6 | 8 | 44 | 0.5 | 46 | 0.6
O=C(O)COc1ccc(S(=O)(=O)c2ccc(OCC(=O)O)cc2)cc1 | -9 | 4 | 4 | 1 | -3 | 1
Cc1c(NS(=O)(=O)c2ccc3c(c2)c(=O)n(C)c(=O)n3C)c(=O)n(-c2ccccc2)n1C | 16 | 9 | 1 | 0.9 | 6 | 1
O=C(c1ccc(S(=O)(=O)N2CCOCC2)cc1)N1CCc2ccccc2C1 | 3 | 20 | 1 | 1 | -1 | 1
S=c1[nH]nc(-c2ccco2)n1/N=C/c1ccc(Cl)cc1Cl | -6 | 39* | -3 | 0.7 | 32 | 1
COc1ccc(-c2nnc(SCC(=O)N3CCCC(C)C3)o2)c(OC)c1 (stereo not given) | -5 | 9 | 71* | 0.8 | 20 | 0.3
O=C1CCN(N=Nc2cccc(Cl)c2)N1 | 4 | -4 | 1 | 0.8 | 18 | 1
CC(C)C(c1nnnn1Cc1ccccc1)N1CCN(Cc2ccc3c(c2)OCO3)CC1 (stereo not given) | -8 | 6 | 92* | 0.3 | 68* | 0.1
Cc1cc(C)c(S(=O)(=O)c2ccccc2C(=O)O)c(C)c1 | 14 | -4 | 0 | 0.9 | 9 | 1
Cc1cccc(NC(=O)C2CC(=O)OC23CCCCC3)c1 (stereo not given) | 7 | 1 | 76* | 0.9 | 7 | 0.2
CCOC(=O)C1CCN(Cc2ccc(F)cc2F)CC1 | -2 | 5 | 37 | 0.8 | 22 | 0.6
CCCOc1ccc(/C=N/NC(=O)C2CCCN2S(=O)(=O)c2ccc(Cl)cc2)cc1 (stereo not given) | -2 | 24 | 26 | 0.6 | 41 | 0.7
Cc1ccccc1OCC(=O)N/N=C/c1cccn1C | 0 | 12 | 29 | 1 | -4 | 0.7
Cn1c(Cc2cccs2)nnc1SCc1nc2ccccc2[nH]1 | -6 | -2 | 59* | 1 | 3 | 0.4
O=[N+]([O-])c1ccc(O)c(NC(=S)Nc2ccccc2)c1 | 7 | 4 | 56* | 0.1 | 91* | 0.4
COc1cccc2c(=O)c3c(cnn3C)n(C)c12 | 42* | -6 | 12 | 1.2 | -18 | 0.9
Cc1cc(N(C(=O)c2ccco2)C(C(=O)NC2CCCCC2)c2ccccc2)ccc1-n1cnnn1 (stereo not given) | 14 | 5 | 56* | 0.1 | 92* | 0.4
CON(C)c1nc(Oc2ccc(=O)[nH]n2)nc(N(C)C)n1 | 0 | -8 | -18 | 1.1 | -15 | 1.2
CCOC(=O)CN1C(=O)COc2ccc(C(C)(C)C)cc21 | -3 | 23 | 42 | 0.9 | 10 | 0.6
CC(=O)c1cccc(NC(=O)Nc2cc3sccc3n2C)c1 | -10 | -2 | -6 | 0.7 | 33 | 1.1
